This is an account of results in ChEMBL document CHEMBL1961873, “Compounds: GSK PKIS; Assays: Nanosyn kinase panel” (2012).

As usually defined, the inhibition is the drop in the measured response relative to a control, in per cent.

Molecules are shown by their SMILES.

Test [1] concerns the target T1, Tyrosine-protein kinase ITK/TSK (Homo sapiens) (UniProt Q08881).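 Note: values are mean percent inhibition of ITK from the GSK PKIS screen.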
T1 sequence (whole entry): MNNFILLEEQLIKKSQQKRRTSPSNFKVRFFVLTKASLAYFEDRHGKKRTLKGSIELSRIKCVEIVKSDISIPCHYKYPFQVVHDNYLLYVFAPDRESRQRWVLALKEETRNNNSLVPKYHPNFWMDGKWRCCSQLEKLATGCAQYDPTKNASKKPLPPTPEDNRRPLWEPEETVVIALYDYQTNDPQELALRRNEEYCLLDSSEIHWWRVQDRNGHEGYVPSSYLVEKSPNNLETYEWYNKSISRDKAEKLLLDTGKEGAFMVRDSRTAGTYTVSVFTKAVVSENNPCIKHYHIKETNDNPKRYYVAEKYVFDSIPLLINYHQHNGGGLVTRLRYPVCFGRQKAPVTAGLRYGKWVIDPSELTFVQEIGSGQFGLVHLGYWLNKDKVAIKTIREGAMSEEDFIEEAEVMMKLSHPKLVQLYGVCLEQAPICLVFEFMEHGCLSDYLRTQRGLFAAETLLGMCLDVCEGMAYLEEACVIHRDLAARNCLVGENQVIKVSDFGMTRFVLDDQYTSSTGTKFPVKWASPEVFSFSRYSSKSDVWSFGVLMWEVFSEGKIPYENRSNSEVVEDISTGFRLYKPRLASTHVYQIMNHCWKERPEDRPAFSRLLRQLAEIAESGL
The note with it: at 1 µM.

Test [2] has as its target Tyrosine-protein kinase JAK1 (Homo sapiens) (UniProt P23458). The note with it: at 0.1 µM.
For test [3] the target is unchanged. The note with it: at 1 µM.
Test [4] addresses Tyrosine-protein kinase JAK2 (Homo sapiens) (UniProt O60674). The note with it: at 0.1 µM.
Test [5] shares this target. The note with it: at 1 µM.
The target in test [6] is T2, Tyrosine-protein kinase JAK3 (Homo sapiens) (UniProt P52333).
T2 sequence (whole entry): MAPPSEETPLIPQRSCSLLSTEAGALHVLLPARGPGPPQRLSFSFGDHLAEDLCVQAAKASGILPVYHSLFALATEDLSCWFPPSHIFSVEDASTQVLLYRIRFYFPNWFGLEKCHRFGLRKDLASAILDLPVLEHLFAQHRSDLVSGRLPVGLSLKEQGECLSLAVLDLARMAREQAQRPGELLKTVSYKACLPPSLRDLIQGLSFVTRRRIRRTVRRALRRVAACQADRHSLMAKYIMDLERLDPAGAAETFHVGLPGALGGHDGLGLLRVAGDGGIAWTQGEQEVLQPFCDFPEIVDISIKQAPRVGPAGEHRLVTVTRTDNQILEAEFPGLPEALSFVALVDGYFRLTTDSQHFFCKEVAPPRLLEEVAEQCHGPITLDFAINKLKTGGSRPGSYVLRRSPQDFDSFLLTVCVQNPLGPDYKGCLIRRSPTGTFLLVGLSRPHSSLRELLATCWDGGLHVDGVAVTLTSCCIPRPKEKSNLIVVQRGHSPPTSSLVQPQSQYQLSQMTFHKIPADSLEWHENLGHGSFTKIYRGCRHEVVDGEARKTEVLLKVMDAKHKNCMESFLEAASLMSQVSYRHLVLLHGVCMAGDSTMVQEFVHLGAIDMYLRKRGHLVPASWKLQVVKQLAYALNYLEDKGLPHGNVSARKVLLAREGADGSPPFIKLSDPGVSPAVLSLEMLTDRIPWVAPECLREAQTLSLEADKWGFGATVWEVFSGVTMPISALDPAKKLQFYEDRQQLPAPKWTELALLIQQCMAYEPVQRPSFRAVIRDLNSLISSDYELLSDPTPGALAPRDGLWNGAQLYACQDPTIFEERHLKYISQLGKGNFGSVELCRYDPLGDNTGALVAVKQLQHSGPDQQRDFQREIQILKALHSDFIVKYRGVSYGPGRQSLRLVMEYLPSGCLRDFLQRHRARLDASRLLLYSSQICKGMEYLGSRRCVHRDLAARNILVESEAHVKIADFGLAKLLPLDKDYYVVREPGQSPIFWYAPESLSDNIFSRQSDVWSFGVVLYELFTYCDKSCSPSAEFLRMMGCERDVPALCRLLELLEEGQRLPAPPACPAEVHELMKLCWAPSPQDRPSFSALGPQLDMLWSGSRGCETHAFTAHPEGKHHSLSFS
The conditions noted are these: at 0.1 µM.

For test [7], the target named is T2, Tyrosine-protein kinase JAK3 (Homo sapiens). The note with it: at 1 µM.
Test [8] deals with Vascular endothelial growth factor receptor 2 (Homo sapiens) (UniProt P35968). The conditions noted are these: at 0.1 µM.
Test [9] has the same target. The conditions noted are these: at 1 µM.
Test [10] concerns the target Mast/stem cell growth factor receptor Kit (Homo sapiens) (UniProt P10721). The note with it: at 0.1 µM.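 Note: values are mean inhibition of KIT, from the GSK PKIS dataset.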

Sequence of Tyrosine-protein kinase JAK2 (Homo sapiens) (O60674 whole entry): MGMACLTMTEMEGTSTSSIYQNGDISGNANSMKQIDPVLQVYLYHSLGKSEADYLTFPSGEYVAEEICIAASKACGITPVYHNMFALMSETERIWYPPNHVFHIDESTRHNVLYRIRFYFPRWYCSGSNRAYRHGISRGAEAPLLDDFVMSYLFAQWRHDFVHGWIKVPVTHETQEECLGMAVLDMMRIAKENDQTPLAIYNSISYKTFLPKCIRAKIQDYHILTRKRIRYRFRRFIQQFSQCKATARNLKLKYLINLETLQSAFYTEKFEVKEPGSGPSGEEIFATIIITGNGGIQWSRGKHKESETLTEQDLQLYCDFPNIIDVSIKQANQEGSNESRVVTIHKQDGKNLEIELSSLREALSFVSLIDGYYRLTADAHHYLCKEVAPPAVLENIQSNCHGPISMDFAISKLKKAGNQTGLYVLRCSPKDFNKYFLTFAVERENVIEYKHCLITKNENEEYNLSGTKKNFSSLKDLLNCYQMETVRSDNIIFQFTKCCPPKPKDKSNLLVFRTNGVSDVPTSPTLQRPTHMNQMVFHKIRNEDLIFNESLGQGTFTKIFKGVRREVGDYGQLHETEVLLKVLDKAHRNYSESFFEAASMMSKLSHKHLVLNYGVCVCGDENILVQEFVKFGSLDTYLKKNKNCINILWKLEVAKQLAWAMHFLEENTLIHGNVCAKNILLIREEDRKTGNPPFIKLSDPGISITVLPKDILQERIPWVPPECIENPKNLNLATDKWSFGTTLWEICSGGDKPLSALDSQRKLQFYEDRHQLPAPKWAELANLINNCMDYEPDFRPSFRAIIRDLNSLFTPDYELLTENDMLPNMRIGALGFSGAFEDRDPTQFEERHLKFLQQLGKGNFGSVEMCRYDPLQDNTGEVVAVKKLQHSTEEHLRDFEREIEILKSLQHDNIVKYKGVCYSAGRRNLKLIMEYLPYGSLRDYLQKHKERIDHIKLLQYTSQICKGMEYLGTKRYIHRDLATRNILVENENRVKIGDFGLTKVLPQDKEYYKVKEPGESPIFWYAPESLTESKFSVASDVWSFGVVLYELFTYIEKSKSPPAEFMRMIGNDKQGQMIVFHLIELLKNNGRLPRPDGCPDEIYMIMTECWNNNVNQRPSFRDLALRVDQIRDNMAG
Sequence of Tyrosine-protein kinase JAK1 (Homo sapiens) (P23458 whole entry): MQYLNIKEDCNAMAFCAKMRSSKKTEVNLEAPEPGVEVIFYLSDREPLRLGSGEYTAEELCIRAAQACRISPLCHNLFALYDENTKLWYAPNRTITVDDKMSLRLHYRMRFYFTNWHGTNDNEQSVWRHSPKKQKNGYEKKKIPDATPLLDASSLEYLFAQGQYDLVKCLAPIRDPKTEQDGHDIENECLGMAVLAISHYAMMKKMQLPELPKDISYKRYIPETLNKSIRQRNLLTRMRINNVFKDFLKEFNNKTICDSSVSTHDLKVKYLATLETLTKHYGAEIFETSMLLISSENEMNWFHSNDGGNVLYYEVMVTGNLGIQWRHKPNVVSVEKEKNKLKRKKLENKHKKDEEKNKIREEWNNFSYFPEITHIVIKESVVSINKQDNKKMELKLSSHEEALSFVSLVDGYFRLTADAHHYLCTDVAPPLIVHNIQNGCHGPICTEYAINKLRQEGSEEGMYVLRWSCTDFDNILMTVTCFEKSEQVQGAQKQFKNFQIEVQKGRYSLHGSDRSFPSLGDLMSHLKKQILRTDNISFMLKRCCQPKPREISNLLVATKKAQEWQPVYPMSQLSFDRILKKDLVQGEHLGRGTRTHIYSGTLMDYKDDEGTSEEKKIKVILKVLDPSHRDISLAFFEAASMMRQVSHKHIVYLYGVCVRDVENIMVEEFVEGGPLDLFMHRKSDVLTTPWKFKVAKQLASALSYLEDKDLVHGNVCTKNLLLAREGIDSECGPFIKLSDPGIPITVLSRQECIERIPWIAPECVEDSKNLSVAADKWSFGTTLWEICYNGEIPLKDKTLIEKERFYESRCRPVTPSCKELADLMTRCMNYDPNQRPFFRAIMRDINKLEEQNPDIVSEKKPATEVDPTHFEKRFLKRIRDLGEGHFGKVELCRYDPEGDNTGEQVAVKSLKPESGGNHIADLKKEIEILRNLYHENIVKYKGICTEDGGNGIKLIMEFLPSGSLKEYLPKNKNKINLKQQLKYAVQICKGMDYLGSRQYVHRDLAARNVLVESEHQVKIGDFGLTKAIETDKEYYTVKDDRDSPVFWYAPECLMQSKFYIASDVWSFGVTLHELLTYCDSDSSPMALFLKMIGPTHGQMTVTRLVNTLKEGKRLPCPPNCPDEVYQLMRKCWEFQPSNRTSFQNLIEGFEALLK
Sequence of Mast/stem cell growth factor receptor Kit (Homo sapiens) (P10721 whole entry): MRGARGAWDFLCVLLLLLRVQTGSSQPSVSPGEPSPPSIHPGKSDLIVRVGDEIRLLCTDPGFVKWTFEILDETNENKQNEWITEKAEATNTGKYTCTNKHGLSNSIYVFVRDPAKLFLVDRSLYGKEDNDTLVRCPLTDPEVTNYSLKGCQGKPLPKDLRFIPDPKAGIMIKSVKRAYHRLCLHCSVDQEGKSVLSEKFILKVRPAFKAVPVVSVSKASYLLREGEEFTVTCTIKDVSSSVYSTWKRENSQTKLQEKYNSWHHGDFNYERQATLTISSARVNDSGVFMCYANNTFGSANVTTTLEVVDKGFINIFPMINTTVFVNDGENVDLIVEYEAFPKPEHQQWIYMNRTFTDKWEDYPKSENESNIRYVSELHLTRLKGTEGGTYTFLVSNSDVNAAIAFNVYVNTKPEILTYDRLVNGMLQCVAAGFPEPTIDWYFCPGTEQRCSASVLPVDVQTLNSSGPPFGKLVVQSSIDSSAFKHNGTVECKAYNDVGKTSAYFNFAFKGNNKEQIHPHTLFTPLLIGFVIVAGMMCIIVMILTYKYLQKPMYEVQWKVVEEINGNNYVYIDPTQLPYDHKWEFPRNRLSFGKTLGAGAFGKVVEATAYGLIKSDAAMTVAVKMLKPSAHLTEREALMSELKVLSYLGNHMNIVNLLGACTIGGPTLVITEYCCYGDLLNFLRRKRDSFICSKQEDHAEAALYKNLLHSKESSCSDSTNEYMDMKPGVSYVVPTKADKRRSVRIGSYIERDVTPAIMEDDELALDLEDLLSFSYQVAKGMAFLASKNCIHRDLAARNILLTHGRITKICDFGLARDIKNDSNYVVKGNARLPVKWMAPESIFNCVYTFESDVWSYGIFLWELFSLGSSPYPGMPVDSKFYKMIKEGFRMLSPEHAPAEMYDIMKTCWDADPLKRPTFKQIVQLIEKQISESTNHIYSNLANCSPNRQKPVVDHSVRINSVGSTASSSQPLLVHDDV
Sequence of Vascular endothelial growth factor receptor 2 (Homo sapiens) (P35968 whole entry): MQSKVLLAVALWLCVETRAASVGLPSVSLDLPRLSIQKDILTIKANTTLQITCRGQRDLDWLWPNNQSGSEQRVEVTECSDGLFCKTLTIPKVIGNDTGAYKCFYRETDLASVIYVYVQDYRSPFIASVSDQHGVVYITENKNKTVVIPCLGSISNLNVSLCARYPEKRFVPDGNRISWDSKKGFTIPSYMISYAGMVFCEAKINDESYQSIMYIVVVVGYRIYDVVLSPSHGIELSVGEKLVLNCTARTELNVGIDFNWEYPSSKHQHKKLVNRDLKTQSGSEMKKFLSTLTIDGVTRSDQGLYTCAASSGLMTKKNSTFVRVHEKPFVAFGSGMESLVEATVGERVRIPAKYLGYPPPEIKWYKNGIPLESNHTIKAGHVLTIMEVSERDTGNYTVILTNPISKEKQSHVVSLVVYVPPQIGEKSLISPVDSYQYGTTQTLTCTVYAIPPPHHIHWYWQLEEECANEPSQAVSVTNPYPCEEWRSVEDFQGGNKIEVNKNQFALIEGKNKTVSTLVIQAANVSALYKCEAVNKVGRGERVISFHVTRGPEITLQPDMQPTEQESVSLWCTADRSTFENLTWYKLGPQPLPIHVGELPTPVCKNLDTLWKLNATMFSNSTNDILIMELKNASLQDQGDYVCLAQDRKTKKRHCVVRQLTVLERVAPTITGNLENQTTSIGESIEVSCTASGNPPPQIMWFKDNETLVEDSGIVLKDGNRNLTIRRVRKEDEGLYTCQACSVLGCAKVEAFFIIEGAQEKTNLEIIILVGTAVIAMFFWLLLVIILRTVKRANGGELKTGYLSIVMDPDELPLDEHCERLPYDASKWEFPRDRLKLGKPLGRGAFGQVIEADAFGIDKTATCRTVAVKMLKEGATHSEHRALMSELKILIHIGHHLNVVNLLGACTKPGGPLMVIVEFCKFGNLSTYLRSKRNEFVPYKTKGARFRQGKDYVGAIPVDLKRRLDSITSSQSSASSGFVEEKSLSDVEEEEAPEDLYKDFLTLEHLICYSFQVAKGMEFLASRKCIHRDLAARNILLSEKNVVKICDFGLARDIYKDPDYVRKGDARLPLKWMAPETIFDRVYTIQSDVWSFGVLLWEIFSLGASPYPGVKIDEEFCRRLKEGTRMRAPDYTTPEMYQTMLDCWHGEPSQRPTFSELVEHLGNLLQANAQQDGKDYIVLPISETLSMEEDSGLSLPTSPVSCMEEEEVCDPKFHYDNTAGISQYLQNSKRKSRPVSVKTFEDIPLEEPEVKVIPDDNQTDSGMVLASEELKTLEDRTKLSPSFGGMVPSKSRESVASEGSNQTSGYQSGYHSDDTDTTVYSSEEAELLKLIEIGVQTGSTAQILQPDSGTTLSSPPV

As to `c1ccc(Oc2ccc(Nc3ncc(-c4ccccc4)o3)cc2)cc1`, the inhibition in test [1] was 2.13%; in test [2], 0.76%; in [3], 3.56%; in [4], 1.66%; in test [5] it was 1.65%; in [6], -0.5%. Moreover, the inhibition in test [7] is 4.13%; in test [8], 4.37%; in [9], 3.48%; in test [10] it was 3.26%.

On to `COc1ccc2cc(-c3c(-c4ccncc4)nc(-c4ccc(S(C)(=O)=O)cc4C)n3C)ccc2c1`, for which the inhibition is 1.36% in test [1]; 5.05% in test [2]; 11.1% in test [3]; 1.62% in [4]; 1.45% in [5]; -0.96% in [6]. The inhibition in [7] was -0.93%; in test [8] it was 10.7%; in test [9] it was 47.8%; in test [10] it was 5.09%.

Turning to `NS(=O)(=O)c1ccc(Nc2cc(-c3ccc(O)c(F)c3)n[nH]2)cc1`, the inhibition in test [1] was 12.4%; in [2] it was -7.43%; in test [3], 6.94%; in test [4], -0.13%; in test [5], -0.37%; in [6] it was 0.11%. Moreover, the inhibition amounted to 8.25% in test [7], 4.49% in test [8], 35.3% in test [9] and 20.9% in test [10].

`Fc1ccc(-c2c(-c3ccncc3)nc3n2CCS3)cc1`: the inhibition in test [1] was -2.17%; in test [2] it was 1.7%; in test [3], 10.2%; in [4], 0.77%; in test [5] it was 4.51%; in [6] it was -3.51%. Also, the inhibition is 2.02% in [7], 5.2% in test [8], 9.29% in test [9] and 3.82% in [10].

Take `c1ccc(-c2n[nH]cc2-c2ccnc(-c3ccc(OCCN4CCOCC4)cc3)c2)nc1`: the inhibition in test [1] is 3.99%; in test [2], 6.98%; in test [3], 4.5%; in [4] it was 0.47%; in test [5] it was -0.22%; in [6], 6.96%. In addition, the inhibition came out at 5.88% in test [7], 13.7% in test [8], 60.8% in test [9] and 0.56% in test [10].

Take `CCS(=O)(=O)c1ccc(OC)c(Nc2ncc(-c3ccccc3Cl)o2)c1`: the inhibition is 1.73% in [1]; 5.17% in test [2]; -2.96% in test [3]; 1.84% in test [4]; 0.94% in [5]; 0.9% in [6]. In addition, the inhibition was 4.04% in [7], 8.35% in [8], 33.8% in test [9] and 17.3% in [10].

`O=C(NCC1CC1)c1ccc(-c2cccc(C(=O)NC3CC3)c2)cc1`: the inhibition is 2.71% in test [1]; 0.26% in [2]; -6.93% in test [3]; 1.73% in [4]; 0.94% in [5]; -0.66% in [6]. Further, the inhibition in test [7] was found to be 0.07%; in [8], 5.99%; in test [9] it was 8.55%; in [10], 1.06%.

Take `Fc1ccc(-c2ncn(C3CCNCC3)c2-c2ccnc(Oc3ccc(Oc4ccccc4)cc3)n2)cc1`: the inhibition in test [1] was 2.41%; in [2], 1.18%; in test [3] it was 1.84%; in test [4], 2.34%; in test [5], 3.84%; in test [6], 1.04%. In addition, the inhibition in test [7] was 0.1%; in test [8] it was 2.97%; in [9] it was 10.7%; in test [10], 2.94%.

Take `NS(=O)(=O)c1ccc(N/N=C2\C(=O)Nc3ccc(-c4cnco4)cc32)cc1`: the inhibition was -0.93% in test [1]; 1.96% in test [2]; 6.12% in test [3]; 0.38% in test [4]; 5.7% in test [5]; -4.76% in [6]. Moreover, the inhibition in test [7] turned out to be 24.1%; in test [8], 6.94%; in test [9], 39.1%; in test [10], 5.83%.

For the molecule `CCN(CC)Cc1ccc(Nc2nccc(-c3cnn4ncccc34)n2)cc1`, the inhibition in test [1] is -0.21%; in test [2], 4.71%; in test [3] it was 4.83%; in test [4], 6.24%; in test [5] it was 20.9%; in test [6] it was -3.13%. In addition, the inhibition in test [7] is 14.2%; in [8] it was 7.19%; in test [9], 39.1%; in test [10], 64.8%.

Turning to `COc1cc(N2CCN(C(C)C)CC2)ccc1Nc1nc(Nc2ccc(F)cc2C(=O)NC[C@@H](O)CO)c2cc[nH]c2n1`, the inhibition in test [1] is -1.4%; in test [2] it was 3.78%; in test [3] it was 12.3%; in test [4] it was 0.29%; in [5], 1.56%; in test [6], -5.03%. The inhibition was -8.11% in test [7], 5.49% in [8], 8.49% in test [9] and 4.46% in test [10].

`Cc1ccc(NC(=O)c2ccoc2)cc1-c1ccc(C(=O)NCC2CC2)cc1`: the inhibition in test [1] was 1.05%; in test [2], 1%; in [3], 2.95%; in test [4], 0%; in test [5] it was -1.25%; in [6], -1.84%. In addition, the inhibition was -0.47% in [7], 15.3% in test [8], 62% in test [9] and 1.57% in [10].

`O=C(Nc1n[nH]c2cc(-c3ccccc3)ccc12)C1CC1`: the inhibition in test [1] is 2.12%; in test [2], 2.85%; in test [3], 7.69%; in [4] it was 2.26%; in test [5], 0.77%; in [6] it was -1.69%. For the same molecule, the inhibition was 0.16% in test [7], 4.79% in [8], 12.6% in test [9] and 3.52% in [10].

Take `COc1ccc(C2=C(N3CCc4ccccc43)C(=O)NC2=O)cc1`: the inhibition in test [1] is 2.26%; in [2], 3.92%; in test [3], 7.64%; in test [4], 2.9%; in [5], 3.26%; in test [6], -0.7%. Also, the inhibition worked out at 1.63% in [7], 8.98% in test [8], 14.5% in test [9] and 7.63% in test [10].

For `CS(=O)(=O)CCNCc1cc(-c2cc3c(Nc4ccc(OCc5cccc(F)c5)c(Cl)c4)ncnc3s2)cs1`, the inhibition in [1] was 3.04%; in test [2], -1.42%; in [3] it was 3.76%; in test [4] it was 2.28%; in test [5], 5.69%; in test [6], -2.63%. For the same molecule, the inhibition is -0.49% in test [7], 6.12% in [8], 8.97% in test [9] and 7.21% in test [10].

As to `C[C@@H](Oc1cc(-n2cnc3ccc(OCC4CCN(C)CC4)cc32)sc1C(N)=O)c1ccccc1Cl`, the inhibition in test [1] is 3.2%; in test [2], 8.98%; in [3], 6.05%; in [4] it was 1.61%; in test [5], 2.26%; in test [6] it was -1.46%. The inhibition in test [7] turned out to be 29.3%; in [8] it was 7.07%; in test [9] it was 36.4%; in test [10], 5.23%.

For `CNC(=O)c1cncc(/C=C/c2c(C)cccc2C)c1`, the inhibition in [1] was -3.29%; in test [2] it was 0.62%; in [3], -1.32%; in test [4] it was 2.87%; in test [5] it was 2.41%; in test [6] it was -3.28%. Further, the inhibition in [7] was -0.59%; in test [8], 3.77%; in test [9], 3.51%; in test [10], 10.7%.
